About 83,000 compounds went through this panel and 20% of them were active in at least one assay; those are over-represented in the sample as a whole.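 Each cell line was grown in a 96-well plate and treated with one concentration of compound for 48 hours. Values below 10 were considered active.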 The source made the active and inactive calls.
The molecules below were run on MDA-MB-468 breast (assay: NCI-60 one-dose screen, 48 h (100 = growth as untreated, 0 = no growth, -100 = all killed)). Details: 10 µM unless noted.

Row | Compound | growth
1 | CCc1c(C)c2ccc(O)c(-c3cc(-c4ccccc4)c(C#N)c(=O)[nH]3)c2oc1=O | 102% (inactive)
2 | COc1cc(NC(N)=NCCC(C)(C)Oc2ccc(C(F)(F)F)cc2)ncc1C#N | -84.4% (active)
3 | COc1cc(N=Nc2ccc(O)c3ncccc23)c2ncccc2c1 | -36.5% (active)
4 | COCCn1cc(-c2nc(-c3cc4cccnc4[nH]3)cs2)c2cc(OC)ccc21 | -24% (active)
5 | CCc1ncnc2c1ccn2C(C)c1ccc(OC)c(F)c1 (centres undefined) | -1.21% (active)
6 | O=C1Nc2ccc(F)cc2/C1=C\c1c(-c2ccccc2)nc2ccccn12 | 35.6% (inactive)
7 | COc1cc(/C=N\NC(=O)CN2CCN(c3cc4c(cc3F)c(=O)c(C(=O)N/N=C/c3cc(OC)c(OC)c(OC)c3)cn4C3CC3)CC2)cc(OC)c1OC | -31.1% (active)
8 | COc1ccc(NS(=O)(=O)c2ccc(C)cc2)c([N+](=O)[O-])c1 | 86.6% (inactive)
9 | O=C(N/N=C/c1ccc[nH]1)c1[nH]c2ccc(Br)cc2c1-c1ccccc1 | -0.633% (active)
10 | Nc1ccccc1NC(=O)CCCCCCC(=O)Nc1ccc2c(c1)/C(=C/c1ccc[nH]1)C(=O)N2 | 32.9% (inactive)
11 | COc1cc(/C=C/C(=O)c2c(C)oc3nc[nH]c(=O)c23)cc(OC)c1OC | 64.3% (inactive)
12 | COc1ccc(NC(=O)c2ccc(NC3=C(c4ccc(Cl)cc4)C(=O)NC3=O)cc2)cc1 | 88.1% (inactive)
13 | Oc1ccc(/C=N/N=C2c3ccccc3-c3ccccc32)c(O)c1 | -1.47% (active)
14 | CC(=O)C1=C(C)NC(NNc2ccccc2)=NC1c1ccc([N+](=O)[O-])cc1 (centres undefined) | 92.3% (inactive)

Reference: PubChem BioAssay (NCI)
